Test results reported in PubChem BioAssay (Tox21).
Unmarked numbers belong to inactive results. Results filed as inconclusive are left out. A call without a number means that no potency is given here. Activity calls are given as the source filed them. Unless noted, calls come from the whole dose curve; as a rule, active = well fitted curve in the direction sought with a large enough effect in the repeat runs; inconclusive = weak or mixed curves; inactive = no such curve, though single readings can be large; an effect the other way counts as inactive or inconclusive.

Tests used:
[1] = molecular target: Thyrotropin receptor (Homo sapiens) (UniProt P16473); assay: qHTS assay to identify small molecule antagonists of the thyroid stimulating hormone receptor (TSHR) signaling pathway (AID 1259385; calls by dose curve; note: nearly all actives have a fitted effect of over 20% in size)
Thyrotropin receptor (Homo sapiens), sequence (P16473 whole entry, looked up): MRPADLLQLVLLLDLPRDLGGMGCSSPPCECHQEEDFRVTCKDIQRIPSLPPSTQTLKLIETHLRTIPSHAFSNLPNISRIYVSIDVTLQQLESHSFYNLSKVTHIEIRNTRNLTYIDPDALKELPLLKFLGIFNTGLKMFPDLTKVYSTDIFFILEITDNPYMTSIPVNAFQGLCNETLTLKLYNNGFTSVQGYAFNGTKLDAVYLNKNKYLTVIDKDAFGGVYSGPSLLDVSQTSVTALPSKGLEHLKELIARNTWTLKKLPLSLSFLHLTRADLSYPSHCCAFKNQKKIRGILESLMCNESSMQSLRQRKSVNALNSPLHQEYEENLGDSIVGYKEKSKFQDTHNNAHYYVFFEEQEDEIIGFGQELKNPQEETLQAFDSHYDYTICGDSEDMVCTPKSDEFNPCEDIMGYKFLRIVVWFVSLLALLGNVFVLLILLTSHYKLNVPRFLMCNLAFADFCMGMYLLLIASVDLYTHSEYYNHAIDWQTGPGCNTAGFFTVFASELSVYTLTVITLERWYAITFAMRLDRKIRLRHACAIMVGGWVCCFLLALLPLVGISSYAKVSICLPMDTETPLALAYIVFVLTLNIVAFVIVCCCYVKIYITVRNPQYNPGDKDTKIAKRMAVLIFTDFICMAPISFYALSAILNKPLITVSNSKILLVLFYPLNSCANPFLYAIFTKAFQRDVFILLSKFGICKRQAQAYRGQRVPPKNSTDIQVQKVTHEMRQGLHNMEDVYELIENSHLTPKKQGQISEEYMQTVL
Method in brief: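 Antagonist mode: compound-treated TSHR-expressing HEK293 cells were stimulated with 1.5 ng/mL TSH (final) in presence of Ro20-1724 for 30 min at RT. HTRF cAMP detection after 1 h; each compound tested at 15 concentrations, triplicate.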

[2] = qHTS assay to identify small molecule agonists of the estrogen receptor alpha (ER-alpha) signaling pathway in the presence of an antagonist - cell viability counter screen (AID 1259386); note: series mostly up to about 92 µM; nearly all actives have a fitted effect of over 30% in size
Method in brief: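 Compounds tested at 15 concentrations for 22 h at 37C alongside 10.0nM (final) ICI-182,780 antagonist, in VM7Luc4E2 cells grown in phenol red-free, charcoal-stripped medium. Viability read by CellTiter-Fluor fluorescence after 1 h reagent incubation.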

[3] = molecular target: Progesterone receptor (Homo sapiens) (UniProt P06401); assay: qHTS assay to identify small molecule agonists of the progesterone receptor (PR) signaling pathway (AID 1346784; calls by dose curve; note: nearly all actives have a fitted effect of over 30% in size)
Progesterone receptor (Homo sapiens), sequence (P06401 whole entry, looked up): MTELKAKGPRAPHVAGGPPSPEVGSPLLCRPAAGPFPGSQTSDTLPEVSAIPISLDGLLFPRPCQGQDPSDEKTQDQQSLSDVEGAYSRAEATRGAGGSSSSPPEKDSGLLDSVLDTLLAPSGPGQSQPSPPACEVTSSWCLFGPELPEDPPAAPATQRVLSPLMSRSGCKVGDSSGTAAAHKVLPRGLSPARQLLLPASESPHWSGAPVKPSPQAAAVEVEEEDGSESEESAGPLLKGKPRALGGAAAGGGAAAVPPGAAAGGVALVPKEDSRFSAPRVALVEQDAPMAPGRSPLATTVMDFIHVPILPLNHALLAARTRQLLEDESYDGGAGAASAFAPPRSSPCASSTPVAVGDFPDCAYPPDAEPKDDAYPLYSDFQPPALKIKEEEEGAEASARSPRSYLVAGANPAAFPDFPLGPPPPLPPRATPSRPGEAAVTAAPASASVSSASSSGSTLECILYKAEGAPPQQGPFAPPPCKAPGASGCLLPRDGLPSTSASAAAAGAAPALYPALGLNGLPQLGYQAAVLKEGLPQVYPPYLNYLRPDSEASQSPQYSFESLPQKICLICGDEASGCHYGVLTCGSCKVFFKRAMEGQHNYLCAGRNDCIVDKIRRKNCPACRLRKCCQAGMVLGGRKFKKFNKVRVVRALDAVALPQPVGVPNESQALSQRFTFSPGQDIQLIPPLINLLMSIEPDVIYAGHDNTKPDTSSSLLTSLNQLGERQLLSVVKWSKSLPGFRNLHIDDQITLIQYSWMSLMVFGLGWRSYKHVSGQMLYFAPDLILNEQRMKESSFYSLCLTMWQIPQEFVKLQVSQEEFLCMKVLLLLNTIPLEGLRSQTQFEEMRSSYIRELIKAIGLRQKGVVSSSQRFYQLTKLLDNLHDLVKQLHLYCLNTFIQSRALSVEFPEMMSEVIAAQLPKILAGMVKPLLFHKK
Method in brief: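 Reporter assay, GripTite PR-UAS-bla HEK 293T cells: 16 hr exposure to DMSO-dissolved compounds at 37C, 5% CO2, in steroid-depleted (2% charcoal-stripped FBS) medium; beta-lactamase measured by FRET fluorescence.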

[4] = molecular target: Progesterone receptor (Homo sapiens) (UniProt P06401); assay: qHTS assay to identify small molecule antagonists of the progesterone receptor (PR) signaling pathway (AID 1346795; active = well fitted inhibition curve with a large enough effect in the signal ratio in the repeat runs, not every such curve was filed as active; the % refers to the signal ratio)
Method in brief: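 Stimulus R5020 at 1 nM final; cells HEK293T PR-UAS-bla; medium with 2% charcoal-stripped FBS; compound exposure 16 hr at 37C, 5% CO2; detection by FRET beta-lactamase substrate, 2 hr, room temperature.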

[5] = qHTS assay to identify small molecule antagonists of the progesterone receptor (PR) signaling pathway - cell viability counter screen (AID 1346798); note: series mostly up to about 92 µM; nearly all actives have a fitted effect of over 50% in size
Method in brief: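 In the same plates used for the beta-lactamase readout, cell viability of compound- and R5020-treated PR-UAS-bla HEK293T cells (16 hr, 37C) was assessed by CellTiter-Glo luminescence.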

[6] = qHTS assay to identify small molecule agonists of the progesterone receptor (PR) signaling pathway - cell viability counter screen (AID 1346799; calls by dose curve; note: nearly all actives have a fitted effect of over 45% in size)
Method in brief: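 Multiplexed viability read: CellTiter-Glo luminescence, 30 min RT, following LiveBLAzer FRET measurement on PR-UAS-bla HEK293T cells exposed to compounds 16 hr.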

[7] = qHTS assay to identify small molecule antagonists of the TGF-beta/Smad signaling pathway - cell viability counter screen (AID 1346824); note: nearly all actives have a fitted effect of over 50% in size
Method in brief: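 Cytotoxicity counter-screen run in the same wells as the beta-lactamase Smad reporter read: CellTiter-Glo luminescence after 30 min at room temperature. HEK 293T SBE-bla cells had 5 hr compound exposure at 37 C with TGF-beta1 (0.25 ng/mL stock).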

[8] = qHTS assay to identify small molecule agonists of the TGF-beta/Smad signaling pathway - cell viability counter screen (AID 1346829); note: top concentration of the series differs between compounds; nearly all actives have a fitted effect of over 45% in size
Method in brief: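 After overnight seating at 37 C and 5% CO2, reporter cells got compounds for 5 hr and FRET substrate for 2 hr; cell viability then came from CellTiter-Glo luminescence.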

[9] = qHTS assay to identify small molecule agonists of the TGF-beta/Smad signaling pathway (AID 1346859; active = well fitted activation curve with a large enough effect in the signal ratio in the repeat runs, not every such curve was filed as active; the % refers to the signal ratio; note: series mostly up to about 77 µM)
Method in brief: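 Screening used HEK 293T SBE-bla cells at 4,000/well. Test agents: 5 hr, 37 C. Detection: FRET substrate, 2 hr RT, then excitation 405 nm with emissions at 460 and 530 nm.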

[10] = Human pregnane X receptor (PXR) small molecule agonists, qHTS cell viability counter screen (AID 1346977); note: nearly all actives have a fitted effect of over 50% in size; note: potency is the fitted concentration of half-maximal effect
Method in brief: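 In each well, the PXR reporter HepG2 line was checked for viability: CellTiter-Fluor reagent added 23hr post-dosing, fluorescence read after 1hr incubation at 37C.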

[11] = Caspase-3/7 induction in HepG2 cells by small molecules, qHTS assay (AID 1346978); note: nearly all actives have a fitted effect of over 15% in size
Method in brief: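 Caspase-3/7 induction was measured by Caspase-Glo 3/7 luminescence (30 min, room temperature) after a 17 hr compound exposure of wild-type HepG2 cells seeded at 2,000 per well and pre-incubated 5 hr.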

[12] = Caspase-3/7 induction in CHO-K1 cells by small molecules, qHTS cell viability counter screen (AID 1346979); note: nearly all actives have a fitted effect of over 35% in size; note: potency is the fitted concentration of half-maximal effect
Method in brief: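 Following a 5hr settling period, CHO-K1 cells at 1,500 per well received DMSO-dissolved compounds. Cell viability was quantified 16hr later by CellTiter-Fluor fluorescence, measured after 1hr with reagent at 37C.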

[13] = Caspase-3/7 induction in CHO-K1 cells by small molecules, qHTS assay (AID 1346980); note: nearly all actives have a fitted effect of over 15% in size
Method in brief: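 Luminescent Caspase-Glo 3/7 read (30min, room temperature) quantified apoptosis induction. Cells were wild-type CHO-K1, treated with compound for 17hr at 37 C and 5% CO2.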

[14] = Caspase-3/7 induction in HepG2 cells by small molecules, qHTS cell viability counter screen (AID 1346981); note: series mostly up to about 92 µM; nearly all actives have a fitted effect of over 30% in size
Method in brief: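 CellTiter-Fluor fluorescence measured viability in the same wells used for Caspase-Glo 3/7. HepG2 (wild type) at 2,000 cells/well were pre-incubated 5 hr, dosed, and given reagent at 16 hr, with 1 hr further at 37C.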

[15] = molecular target: Nuclear receptor subfamily 1 group I member 2 (Homo sapiens) (UniProt O75469); assay: Human pregnane X receptor (PXR) small molecule agonists, qHTS assay (AID 1346982); note: nearly all actives have a fitted effect of over 35% in size; note: potency is the fitted concentration of half-maximal effect
Nuclear receptor subfamily 1 group I member 2 (Homo sapiens), sequence (O75469 whole entry, looked up): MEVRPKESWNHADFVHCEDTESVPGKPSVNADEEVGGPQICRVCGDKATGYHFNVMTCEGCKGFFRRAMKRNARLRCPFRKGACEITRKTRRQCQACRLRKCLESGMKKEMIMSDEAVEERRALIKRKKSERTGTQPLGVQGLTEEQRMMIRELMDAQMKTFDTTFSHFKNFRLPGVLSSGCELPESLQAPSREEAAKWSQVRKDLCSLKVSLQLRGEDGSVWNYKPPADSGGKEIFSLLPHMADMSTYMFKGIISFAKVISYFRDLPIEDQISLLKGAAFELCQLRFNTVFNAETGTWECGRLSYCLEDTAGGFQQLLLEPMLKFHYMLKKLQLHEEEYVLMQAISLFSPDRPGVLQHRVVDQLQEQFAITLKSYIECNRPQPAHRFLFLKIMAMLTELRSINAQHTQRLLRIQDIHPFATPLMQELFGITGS
Method in brief: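 Agonist mode: luminescence from ONE-Glo after 24 h compound exposure at 37C in HepG2 cells carrying hPXR-responsive CYP3A4 luciferase, plated in charcoal-stripped serum medium 5 h beforehand.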

[16] = molecular target: Thyrotropin-releasing hormone receptor (Homo sapiens) (UniProt P34981); assay: qHTS assay to identify small molecule antagonists of the thyrotropin-releasing hormone receptor (TRHR) signaling pathway (AID 1346877; active = well fitted inhibition curve with a large enough effect in the repeat runs, not every such curve was filed as active; note: series mostly up to about 51 µM)
Thyrotropin-releasing hormone receptor (Homo sapiens), sequence (P34981 whole entry, looked up): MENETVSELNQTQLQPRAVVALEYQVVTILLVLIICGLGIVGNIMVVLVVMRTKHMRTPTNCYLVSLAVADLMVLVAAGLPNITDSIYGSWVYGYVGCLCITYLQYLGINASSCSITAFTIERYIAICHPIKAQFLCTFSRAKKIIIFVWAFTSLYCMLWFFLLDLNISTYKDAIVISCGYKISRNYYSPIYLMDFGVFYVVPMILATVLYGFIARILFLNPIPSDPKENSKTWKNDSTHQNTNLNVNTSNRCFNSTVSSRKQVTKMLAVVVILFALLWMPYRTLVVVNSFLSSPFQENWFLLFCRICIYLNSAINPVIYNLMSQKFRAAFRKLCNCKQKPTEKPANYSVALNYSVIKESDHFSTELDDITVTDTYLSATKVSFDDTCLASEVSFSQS
Method in brief: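 Antagonist mode: after a 5 min room-temperature compound exposure, cells were stimulated with 1 nM (final) TRH. Dye-loaded TRHR-HEK293 cells were used, and calcium-dependent fluorescence was followed for 3 min, with 15-point titrations run in triplicate.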

[17] = molecular target: Thyrotropin-releasing hormone receptor (Homo sapiens) (UniProt P34981); assay: qHTS assay to identify small molecule agonists of the thyrotropin-releasing hormone receptor (TRHR) signaling pathway (AID 1346891; calls by dose curve; note: series mostly up to about 58 µM)
Method in brief: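 Readout was intracellular calcium fluorescence in TRHR-Hek293 cells. Cells were incubated 18 h, dye-loaded 2 h at 37 °C, and treated with compound in agonist mode.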

[18] = molecular target: Nuclear receptor subfamily 1 group I member 2 (Rattus norvegicus) (UniProt Q9R1A7); assay: Rat pregnane X receptor (rPXR) activation by small molecules, qHTS assay (AID 1346983); settings: rPXR luciferase reporter cells, One-Glo luminescence, 24 h; max activation: stronger effect = higher value; note: nearly all actives have a fitted effect of over 20% in size
Nuclear receptor subfamily 1 group I member 2 (Rattus norvegicus), sequence (Q9R1A7 whole entry, looked up): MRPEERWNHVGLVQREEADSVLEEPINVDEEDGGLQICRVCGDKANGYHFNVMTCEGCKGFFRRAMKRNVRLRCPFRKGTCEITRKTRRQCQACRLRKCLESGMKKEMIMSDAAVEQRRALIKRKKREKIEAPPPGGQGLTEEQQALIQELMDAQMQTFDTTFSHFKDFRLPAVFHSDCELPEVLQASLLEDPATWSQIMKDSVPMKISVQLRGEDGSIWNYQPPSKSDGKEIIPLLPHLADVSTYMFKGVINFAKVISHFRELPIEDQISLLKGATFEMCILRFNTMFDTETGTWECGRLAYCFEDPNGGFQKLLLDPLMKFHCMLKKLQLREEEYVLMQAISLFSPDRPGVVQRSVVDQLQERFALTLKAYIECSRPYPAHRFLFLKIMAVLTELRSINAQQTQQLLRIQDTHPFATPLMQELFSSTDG
Method in brief: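 Luminescent readout (One-Glo luciferase, 30 min room temperature) followed 24 hr compound treatment at 37 C of rPXR cells plated 2,000 per well and preincubated 5hr; qHTS format with compounds delivered in DMSO.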

[19] = molecular target: Nuclear receptor subfamily 1 group I member 2 (Homo sapiens) (UniProt O75469); assay: CYP3A4 induction through human pregnane X receptor (PXR) by small molecules, qHTS assay (AID 1346984); note: nearly all actives have a fitted effect of over 40% in size
Method in brief: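 Read-out is luminescence after One-Glo addition, following a 3 hr, 37C incubation with Luciferin-IPA CYP3A4 substrate (3uM final). Before that, compounds were on DPX-2 cells (HepG2 co-transfected with PXR element plus CYP3A4-promoter luciferase) for 24 hr at 37C.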

[20] = molecular target: Nuclear receptor subfamily 1 group I member 2 (Homo sapiens) (UniProt O75469); assay: Human pregnane X receptor (PXR) activation by small molecules, qHTS assay (AID 1346985); note: nearly all actives have a fitted effect of over 40% in size
Method in brief: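 DPX-2 cells (HepG2 co-transfected with a PXR response element and a CYP3A4-promoter luciferase construct) were seeded at 2,000 per well, rested 5 hr at 37C, then exposed to DMSO-dissolved compounds for 24 hr. Activation was read as luciferase luminescence.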

Row | SMILES | Potency [1] | outcome [2] | Potency [3] | Potency [4] | Potency [5] | Potency [6] | outcome [7] | outcome [8] | outcome [9] | Potency [10] | outcome [11] | Potency [12] | outcome [13] | outcome [14] | Potency [15] | outcome [16] | outcome [17] | max activation [18] [%] | Potency [19] | Potency [20]
1 | COC(C(=O)O)c1ccccc1 (stereo not given) | inactive | inactive | inactive | inactive | inactive | inactive | inactive | inactive | inactive | inactive | inactive | inactive | inactive | inactive | inactive | – | – | – | – | –
2 | CNc1ncnc2nc[nH]c12 | inactive | inactive | inactive | inactive | inactive | inactive | inactive | inactive | inactive | inactive | inactive | inactive | inactive | inactive | 9.86 µM (active) | inactive | inactive | – | – | –
3 | NS(=O)(=O)c1cc2c(cc1C(F)(F)F)NC(Cc1ccccc1)NS2(=O)=O (stereo not given) | inactive | inactive | inactive | inactive | inactive | inactive | inactive | inactive | inactive | inactive | inactive | inactive | inactive | inactive | inactive | inactive | inactive | -1.57 | inactive | inactive
4 | COc1nc(C)nc(N)n1 | inactive | inactive | inactive | inactive | inactive | inactive | inactive | inactive | inactive | inactive | – | – | inactive | inactive | inactive | inactive | inactive | – | – | –
5 | CCO[Si](CCCN=C=O)(OCC)OCC | inactive | inactive | inactive | inactive | inactive | inactive | inactive | inactive | inactive | inactive | inactive | inactive | inactive | inactive | inactive | inactive | inactive | – | – | –
6 | O=S(=O)(O)c1ccccc1O | inactive | inactive | inactive | inactive | inactive | inactive | inactive | inactive | inactive | inactive | inactive | inactive | inactive | inactive | inactive | – | – | – | – | –
7 | NC(N)=NS(=O)(=O)c1ccc(N)cc1 | inactive | inactive | inactive | inactive | inactive | inactive | inactive | – | inactive | inactive | inactive | inactive | inactive | inactive | inactive | – | – | -6.55 | inactive | inactive
8 | Cc1cc(C)cc(OCC2CNC(=O)O2)c1 (stereo not given) | inactive | inactive | inactive | inactive | inactive | inactive | inactive | inactive | inactive | inactive | inactive | inactive | inactive | inactive | inactive | – | – | -2.51 | inactive | inactive
9 | Nc1ccn(C2CO[C@H](CO)O2)c(=O)n1 (stereo not given in full) | inactive | inactive | inactive | inactive | inactive | inactive | inactive | inactive | – | inactive | inactive | inactive | inactive | inactive | inactive | – | – | – | – | –
10 | CN(C)N=Nc1ccccc1 | inactive | inactive | inactive | inactive | inactive | inactive | inactive | inactive | – | inactive | inactive | inactive | inactive | inactive | inactive | inactive | inactive | – | – | –
11 | Cn1cnc2c(=O)[nH]c(N)nc21 | inactive | inactive | inactive | inactive | inactive | inactive | inactive | – | inactive | inactive | inactive | inactive | inactive | inactive | inactive | – | – | – | – | –
12 | CCCCCCCCN(C)CCCCCCCC | inactive | inactive | inactive | inactive | inactive | inactive | inactive | inactive | inactive | inactive | inactive | inactive | inactive | inactive | inactive | – | – | – | – | –
13 | N#CC1(O)CCCCC1 | inactive | inactive | inactive | inactive | inactive | inactive | inactive | inactive | inactive | 17.4 µM (active) | inactive | 27.5 µM (active) | inactive | – | 17.4 µM (active) | – | – | – | – | –
14 | O=c1[nH]c2ccccc2c(=O)n1CCCl | inactive | inactive | inactive | inactive | inactive | inactive | inactive | – | inactive | inactive | – | inactive | inactive | inactive | inactive | inactive | inactive | – | – | –
15 | N#CCN(CC#N)CCN(CC#N)CC#N | inactive | inactive | inactive | inactive | inactive | inactive | inactive | inactive | – | inactive | inactive | inactive | inactive | inactive | – | inactive | inactive | – | – | –
16 | NC(=O)CCCCC1CCSS1 (stereo not given) | inactive | inactive | inactive | inactive | inactive | inactive | inactive | – | inactive | inactive | inactive | inactive | inactive | – | inactive | inactive | inactive | -4.58 | inactive | inactive
